Source: PubChem BioAssay (Tox21)
Inconclusive results are not listed. A call without a number means that no potency is given here. The source made the active and inactive calls. Unless noted, calls follow the shape of the dose curve; as a rule, active = well fitted curve in the direction sought with a large enough effect in the repeat runs; inconclusive = weak or mixed curves; inactive = flat fitted curve, though single readings scatter.

Test system: not listed separately
Assay: qHTS assay to test for compound auto fluorescence at 460 nm (blue) in HepG2 cells (AID 720687)
Conditions: autofluorescence 405/460 nm, 1 h; series mostly up to 91.3 µM
In short: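 HepG2 cells in MEM with 10% FBS, attached overnight at 37 C, were exposed to compound or DMSO for 1 hr at 37 C, 5% CO2. Blue fluorescence was read at 405/460 nm, with triamterene as reference fluorophore.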

Structure (SMILES)	Potency	fluorescence, % of fluorescent control
CCCCNS(=O)(=O)c1ccc(C)cc1	inactive	
CCCCCCCCCCCCCC[N+](C)(C)C	inactive	
OC1CCCc2ccccc21 (stereo unspecified)	inactive	
OC[C@H]1O[C@H](O[C@H]2O[C@H](CO)[C@@H](O)[C@H](O)[C@H]2O)[C@H](O)[C@@H](O)[C@@H]1O	inactive	
CC(C)CCCCCOC(=O)CCS	inactive	
CCC(COC(=O)CCS)(COC(=O)CCS)COC(=O)CCS	inactive	
COC(=O)Nc1nc2ccc(C(=O)c3ccccc3)cc2[nH]1		0.116% [at 18.6 µM] (inactive)
CC(=O)OCC=C(C)C	inactive	
CCCCCCOC(=O)C(C)CC (stereo unspecified)	inactive	
COC(=O)c1ccccc1C	inactive	
CN(C)Cc1cc(C(C)(C)C)c(O)c(C(C)(C)C)c1	inactive	
CC/C=C\CCCCCO	inactive	
Cc1ccc(N/N=c2\c(=O)cc/c(=N\Nc3ccc(S(=O)(=O)O)cc3)c2=O)c(C)c1	inactive	
O=C(/C=C/c1ccccc1)OC/C=C/c1ccccc1	inactive	
CCC(=O)OC(=O)CC	inactive	
COc1cc(S(=O)(=O)O)c(C)cc1N=Nc1c(O)ccc2cc(S(=O)(=O)O)ccc12	inactive	
O=[N+]([O-])c1cccc(C(F)(F)F)c1	inactive	

Structure (SMILES)	Potency	fluorescence, % of fluorescent control
CCO[Si](OCC)(OCC)OCC	inactive	
Cc1ccc(-c2ccccc2)cc1	inactive	
CN1CCCCC1CCN1c2ccccc2Sc2ccc(S(C)=O)cc21 (stereo unspecified)	inactive	
O=C(O)[C@H](O)[C@@H](O)[C@H](O[C@@H]1O[C@H](CO)[C@H](O)[C@H](O)[C@H]1O)[C@H](O)CO		0.0744% [at 18.6 µM] (inactive)
CCCCN(CCCC)CC(O)c1cc(Cl)cc2c1-c1ccc(Cl)cc1/C2=C/c1ccc(Cl)cc1 (stereo unspecified)	inactive	
CCCCCc1ccc(Cl)cc1	inactive	
C=Cc1cccc(C)c1	inactive	
CC(C)OC(=O)C(O)(CC(=O)O)CC(=O)O	inactive	
Clc1nnc(Cl)c2ccccc12	inactive	
[Cl][Pt-2]([Cl])([Cl])[Cl]	inactive	
O=S(=O)(O)c1ccc(N=Nc2c(O)ccc3ccccc23)cc1	inactive	
CCOC(=O)NNc1ccc(N(CC)CC(C)O)nn1 (stereo unspecified)	inactive	
CC(C)(C)C1CCC(=O)CC1	inactive	
C1CCC(SSC2CCCCC2)CC1	inactive	
CCN(CC)c1ccc2c(-c3ccc(S(=O)(=O)O)cc3S(=O)(=O)[O-])c3ccc(=[N+](CC)CC)cc-3oc2c1	inactive	
COc1ccc(NC(=O)CC(C)=O)cc1	inactive	

Target: Glucocorticoid receptor (Homo sapiens) (UniProt P04150)
Assay: qHTS assay to identify small molecule agonists of the glucocorticoid receptor (GR) signaling pathway (AID 720691; active = well fitted activation curve with a large enough effect in the signal ratio in the repeat runs, not every such curve was filed as active; the % refers to the signal ratio)
Conditions: GR-bla HeLa, beta-lactamase reporter ratio, 18 h; series mostly up to 62.4 µM
In short: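 Beta-lactamase reporter activity, read as fluorescence intensity, was measured in GR-bla HeLa cells exposed to compounds for 18 h at 37 C and then loaded with LiveBLAzer B/G FRET substrate for 2 h at room temperature.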

Sequence of Glucocorticoid receptor (Homo sapiens) (P04150 whole entry, looked up): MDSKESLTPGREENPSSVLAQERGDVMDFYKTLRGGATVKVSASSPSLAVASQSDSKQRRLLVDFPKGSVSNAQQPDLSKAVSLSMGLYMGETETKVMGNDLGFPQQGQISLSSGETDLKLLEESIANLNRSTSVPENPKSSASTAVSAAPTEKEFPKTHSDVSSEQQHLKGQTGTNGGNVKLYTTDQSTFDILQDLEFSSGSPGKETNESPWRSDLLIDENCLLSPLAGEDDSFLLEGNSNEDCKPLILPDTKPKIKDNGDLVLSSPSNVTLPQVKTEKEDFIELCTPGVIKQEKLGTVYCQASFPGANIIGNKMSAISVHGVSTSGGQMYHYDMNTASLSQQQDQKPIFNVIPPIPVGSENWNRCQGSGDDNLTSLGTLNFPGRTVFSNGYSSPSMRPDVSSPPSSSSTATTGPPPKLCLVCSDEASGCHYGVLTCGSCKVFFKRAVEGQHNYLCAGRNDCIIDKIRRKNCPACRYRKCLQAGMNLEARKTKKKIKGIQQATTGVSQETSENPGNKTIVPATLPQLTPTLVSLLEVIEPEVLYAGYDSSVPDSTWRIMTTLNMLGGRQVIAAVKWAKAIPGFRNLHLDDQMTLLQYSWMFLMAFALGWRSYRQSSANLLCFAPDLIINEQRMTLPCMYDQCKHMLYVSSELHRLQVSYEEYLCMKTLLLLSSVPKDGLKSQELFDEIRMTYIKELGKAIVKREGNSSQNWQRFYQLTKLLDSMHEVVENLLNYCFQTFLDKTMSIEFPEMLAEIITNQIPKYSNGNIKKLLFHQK

Structure (SMILES)	Potency
CCCCNS(=O)(=O)c1ccc(C)cc1	inactive
OC[C@H]1O[C@H](O[C@H]2O[C@H](CO)[C@@H](O)[C@H](O)[C@H]2O)[C@H](O)[C@@H](O)[C@@H]1O	inactive
CC(C)CCCCCOC(=O)CCS	inactive
COC(=O)Nc1nc2ccc(C(=O)c3ccccc3)cc2[nH]1	inactive
CC(=O)OCC=C(C)C	inactive
CCCCCCOC(=O)C(C)CC (stereo unspecified)	inactive
COC(=O)c1ccccc1C	inactive
CN(C)Cc1cc(C(C)(C)C)c(O)c(C(C)(C)C)c1	inactive
CC/C=C\CCCCCO	inactive
O=C(/C=C/c1ccccc1)OC/C=C/c1ccccc1	inactive
CCC(=O)OC(=O)CC	inactive
COc1cc(S(=O)(=O)O)c(C)cc1N=Nc1c(O)ccc2cc(S(=O)(=O)O)ccc12	inactive
O=[N+]([O-])c1cccc(C(F)(F)F)c1	inactive
CCO[Si](OCC)(OCC)OCC	inactive
Cc1ccc(-c2ccccc2)cc1	inactive
ClCCl	inactive
CN1CCCCC1CCN1c2ccccc2Sc2ccc(S(C)=O)cc21 (stereo unspecified)	inactive
C[Si](Cl)(c1ccccc1)c1ccccc1	inactive
NC(=S)NC(N)=S	inactive
O=C(O)[C@H](O)[C@@H](O)[C@H](O[C@@H]1O[C@H](CO)[C@H](O)[C@H](O)[C@H]1O)[C@H](O)CO	inactive
CCCCN(CCCC)CC(O)c1cc(Cl)cc2c1-c1ccc(Cl)cc1/C2=C/c1ccc(Cl)cc1 (stereo unspecified)	inactive
CCCCCc1ccc(Cl)cc1	inactive
C=Cc1cccc(C)c1	inactive
Clc1nnc(Cl)c2ccccc12	inactive
[Cl][Pt-2]([Cl])([Cl])[Cl]	inactive
O=S(=O)(O)c1ccc(N=Nc2c(O)ccc3ccccc23)cc1	inactive
CC(C)(C)C1CCC(=O)CC1	inactive
C1CCC(SSC2CCCCC2)CC1	inactive
CCN(CC)c1ccc2c(-c3ccc(S(=O)(=O)O)cc3S(=O)(=O)[O-])c3ccc(=[N+](CC)CC)cc-3oc2c1	inactive

Target: Glucocorticoid receptor (Homo sapiens) (UniProt P04150)
Assay: qHTS assay to identify small molecule antagonists of the glucocorticoid receptor (GR) signaling pathway (AID 720692; active = well fitted inhibition curve with a large enough effect in the signal ratio in the repeat runs, not every such curve was filed as active; the % refers to the signal ratio; also: potency is read from the fitted curve at half-maximal effect)
Conditions: GR-bla HeLa, beta-lactamase FRET ratio, dexamethasone-stimulated, 18 h; series mostly up to 58.5 µM
In short: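 Fluorescence from cleaved LiveBLAzer B/G FRET substrate reports GRE-driven beta-lactamase in HeLa cells; compounds are tested against 5 nM dexamethasone (final) over 18 h at 37 C, substrate incubation 2 h at room temperature.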

Structure (SMILES)	Potency
CCCCCCCCCCCCCC[N+](C)(C)C	15.5 µM (active)
OC[C@H]1O[C@H](O[C@H]2O[C@H](CO)[C@@H](O)[C@H](O)[C@H]2O)[C@H](O)[C@@H](O)[C@@H]1O	inactive
CC(C)CCCCCOC(=O)CCS	inactive
CCCCCCOC(=O)C(C)CC (stereo unspecified)	inactive
COC(=O)c1ccccc1C	inactive
CC/C=C\CCCCCO	inactive
O=C(/C=C/c1ccccc1)OC/C=C/c1ccccc1	inactive
CCC(=O)OC(=O)CC	inactive
COc1cc(S(=O)(=O)O)c(C)cc1N=Nc1c(O)ccc2cc(S(=O)(=O)O)ccc12	inactive
O=[N+]([O-])c1cccc(C(F)(F)F)c1	inactive
CCO[Si](OCC)(OCC)OCC	inactive
Cc1ccc(-c2ccccc2)cc1	inactive
ClCCl	inactive
CN1CCCCC1CCN1c2ccccc2Sc2ccc(S(C)=O)cc21 (stereo unspecified)	inactive
NC(=S)NC(N)=S	inactive
O=C(O)[C@H](O)[C@@H](O)[C@H](O[C@@H]1O[C@H](CO)[C@H](O)[C@H](O)[C@H]1O)[C@H](O)CO	inactive
CCCCCc1ccc(Cl)cc1	inactive
C1CCC(SSC2CCCCC2)CC1	inactive
CCN(CC)c1ccc2c(-c3ccc(S(=O)(=O)O)cc3S(=O)(=O)[O-])c3ccc(=[N+](CC)CC)cc-3oc2c1	inactive
